# Assay results: article PMC5540273 (PLoS ONE, 2017)
# Tested on: ERN1
# Details: concentration: 1 μM, replicates: in singlicate; n = 1
# 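Also: KINOMEscan kinase panel screen.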
row,Structure (SMILES),%Inh
1,Fc1ccc(-c2ncn(C3CCNCC3)c2-c2ccnc(Oc3ccc(-c4ccccc4)cc3)n2)cc1 [SB-245391],45%
2,Cn1cc(-c2ccc3c(c2)CCN3C(=O)Cc2cccc(F)c2)c2c(N)ncnc21 [GSK2603358],3%
3,COc1cc(Nc2nccc(N3CCC(NC(=O)c4cc5ccccc5s4)C3)n2)cc(OC)c1OC (stereo not shown) [GSK1379760],6%
4,CC(=O)N1CCN(c2ccc(Nc3nccc(-c4sc(C(C)C)nc4-c4cccc(NS(=O)(=O)c5cccc(Cl)c5)c4)n3)cn2)CC1 [GSK1660437],44%
5,COc1cc(Nc2ncc3c(C)nc(-c4cc5ccccc5[nH]4)n3n2)cc(OC)c1OC [GW869516],0%
6,CN1CCN(Cc2cccc(-c3ccc4c(Nc5ccc(Oc6ccccc6)cc5)ccnc4c3)c2)CC1 [GW578342],11%
7,Nc1ncc(-c2ccc3nccc(-c4ccncc4)c3c2)cc1S(=O)(=O)N1CCOCC1 [GSK1627798],0%
8,CN(C)S(=O)(=O)c1cc(-c2ccc3nccc(-c4cccc(S(N)(=O)=O)c4)c3c2)cnc1N [GSK1669921],8%
9,CCn1c(-c2nonc2N)nc2c(C#CC(C)(C)O)ncc(OCCCCN)c21.O=C(O)C(F)(F)F.O=C(O)C(F)(F)F [GSK507274],0%
10,Cc1ccc(C)c(NC(=O)NC2CCN(c3ccnc(Nc4ccc(F)cc4)n3)C2)c1 (stereo not shown) [GSK1379720],3%
